Results: the supplement of paper PMC11634586
Values without a mark were called inactive.

Tested on: NCI-H1688
Assay: inhibition of cell viability relative to untreated control (fraction); higher = stronger growth inhibition, active = 0.5 or more
Details: 30 µM; 24 h
Summary of the method: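 Compounds from a natural compound library (TargetMol) were tested at 30 µM on NCI-H1688 small cell lung cancer cells for 24 h at 37°C under 5% CO2. Cell Counting Kit-8 absorbance at 450 nm, read in triplicate, gave the viability. The values express inhibition of cell viability as a fraction relative to untreated cells.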

Row | Structure (SMILES) | inhibition of cell viability
1 | C=CC1=C(C)c2cc3[nH]c(cc4nc(cc5[nH]c(cc1n2)c(C)c5CCC(=O)O)C(CCC(=O)O)=C4C)c(C)c3C=C [Protoporphyrin IX] | 0.863 (active)
2 | CC(=O)C1=C(O)C=C2Oc3c(C(C)=O)c(O)c(C)c(O)c3C2(C)C1=O (stereo in doubt) [Usnic Acid] | 0.273
3 | C[C@@H]1O[C@@H](O[C@H]2[C@H](Oc3cc(O)c4c(c3)O[C@H](c3ccc(O)cc3)CC4=O)O[C@H](CO)[C@@H](O)[C@@H]2O)[C@H](O)[C@H](O)[C@H]1O [Naringin] | 0.06
4 | COc1ccc(-c2cc(=O)c3c(O)c(OC)c(O[C@@H]4O[C@H](CO[C@@H]5O[C@@H](C)[C@H](O)[C@@H](O)[C@H]5O)[C@@H](O)[C@H](O)[C@H]4O)cc3o2)cc1 [Pectolinarin] | 0.194
5 | Oc1ccc(CC2NCCc3cc(O)c(O)cc32)cc1 (centres undefined) [Demethyl] | 0.182
6 | Cn1c(=O)c2c(ncn2C)n(C)c1=O [Caffeine] | 0.0548
7 | COc1c2occc2c(OC)c2c(=O)cc(C)oc12 [Khellin] | 0.168
8 | N[C@@H](Cc1ccc(O)c(O)c1)C(=O)O [Levodopa] | 0.167
9 | C[C@@H]1O[C@@H](O[C@H]2[C@H](O[C@H]3CC[C@@]4(C)[C@@H](CC[C@]5(C)[C@@H]4CC=C4[C@@H]6CC(C)(C)CC[C@]6(C(=O)O)CC[C@]45C)[C@]3(C)CO)OC[C@H](O)[C@@H]2O)[C@H](O)[C@H](O)[C@H]1O [Alpha-Hederin] | 0.999 (active)
